Compound activity (PubChem BioAssay)
PAX8 reporter: PAX8 transcriptional activity inhibition; RMG-I TPO-luciferase reporter, SteadyGlo, 24 h; inhibition, % at 12.6 µM; 360,000 compounds, 1.2% hits;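 active means mean replicate inhibition at least 60% with every replicate also reaching 60%; inconclusive means only one of the two criteria is met; inactive means mean below 60% and not all replicates reaching 60%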;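 further: luciferase light reporting Pax8 driven TPO promoter activity; plate controls were median of neutral control wells for no effect and mitoxantrone controls for full effect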
LGR2 inh: blocks bursicon-induced cAMP signaling via Drosophila LGR2; HEK293 LGR2, CRE-luciferase, bursicon-stimulated, 4 h; inhibition, % at 9.99 µM; 380,000 compounds, 0.35% hits;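 active means drop in luminescence signal, shown as inhibition above about 50% in the replicate tests, limit read from the data, passing the limit was not always enough; inconclusive means probably only some replicates passing the limit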;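 further: agonist challenge used bursicon conditioned medium at about half maximal strength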
F508del corr: correctors of CFTR F508del function in bronchial epithelial cells; CFBE cells, YFP halide quenching; stimulated with forskolin plus potentiator P3; % fluorescence drop versus neutral controls; activity (quench increase), % at 7.58 µM; 350,000 compounds, 0.36% hits; AID 720511;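 active means mean added fluorescence quench of at least 8% versus neutral control, with both replicates also reaching 8%; inconclusive means only one of the mean or replicate conditions met; inactive means mean below 8% and not both replicates reaching 8%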;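 further: cells transiently co-express mutant CFTR-F508del with the halide-sensitive YFP; corrector assay measuring rescue of mutant channel to the surface after 24 h compound exposure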
EWS-Fli inh: EWS/Fli transcriptional activity inhibition | A673 NR0B1-luciferase reporter, viability-normalised | inhibition, % at 12.6 µM | 350,000 compounds, 0.67% hits | AID 651661;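 active means mean inhibition of at least 50% after viability correction, with every replicate also passing that limit; inconclusive means mean reaches 50% but only one of two replicates passes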;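 further: firefly luciferase signal divided by Alamar Blue viability fluorescence both relative to DMSO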
The depositor's hits bear a star; ? = inconclusive; . = no result shown. An excerpt weighted towards active compounds, which were near 1.8% of everything screened.

SMILES	PAX8 reporter	LGR2 inh	F508del corr	EWS-Fli inh
COC(C[C@H](O)[C@H](C)[C@@H](O)COCc1ccccc1)OC	4	2	-1	4
O/N=C\c1cccn1-c1nccs1	10	13	3	-3
CCOc1ccc(C(=O)N2CCC3(CC2)NCCc2[nH]cnc23)cc1OCC	8	17	-1	-4
O=C(Nc1ccccn1)c1ccc(-c2ccccc2)cc1	-1	70*	1	73*
O=C([O-])c1ccccc1-[n+]1c(-c2ccccc2)cc(-c2ccccc2)cc1-c1ccccc1	85*	16	0	-2
CC(C)CC1OC(C(C)C)Cc2[nH]c(=S)[nH]c(=O)c21 (configuration not stated)	-11	-15	-1	0
Cn1nnnc1Sc1ncnc2scc(-c3ccccc3Cl)c12	91*	22	-10	17
COc1cccc(S(=O)(=O)Nc2ccc3c(c2)[C@@H]2C[C@H](CC(=O)NCc4ccccc4F)O[C@@H](CO)[C@@H]2O3)c1	-21	-7	-1	-17
COc1ccc(C(=O)O/N=C(\N)c2ccccn2)c(OC)c1	-5	82*	-1	25
CCn1c(NC(=O)c2cccs2)c(-c2cccs2)c(=O)c2ccccc21	17	.	.	.
O=C(c1cccc(F)c1)N1CC(=O)N2[C@H](C1)[C@H](c1ccc(/C=C/c3ccccc3)cc1)[C@@H]2CO	63*	7	2	17
CCc1ccccc1NC(=O)CN(C)C(=O)Cn1cnc2ccc(Cl)cc2c1=O	-1	-8	-5	-2
COc1ccc(CCNC(=O)COC(=O)c2cccs2)cc1OC	-29	9	-7	2
c1ccc(Nc2nc(NCc3ccco3)c3ccccc3n2)cc1	67*	6	-3	9
Cc1cc2c(=Cc3ccc(N(C)C)cc3)c3ccccc3n2[n+]1C	.	50	-1	32
Oc1ccc(Cl)c2cccnc12	15	1	3	21
CCCNC(=O)C[C@H]1CC[C@H]2[C@H](COc3ccc(NC(=O)C4CCCC4)cc3C(=O)N2C)O1	4	11	-1	7
Cc1cc(C(=O)NNC(=O)c2ccc(Cl)c(S(N)(=O)=O)c2)c(C)o1	.	6	8.7*	0
COc1ccc(NC(=O)Nc2ccc3c(c2)CC(=O)N([C@H](C)CO)C[C@H](C)[C@@H](CN(C)Cc2ccc(Oc4ccccc4)cc2)O3)cc1	69*	17	2	5
COc1ccc(/C=C2\CN(Cc3ccccc3)C/C(=C\c3ccc(OC)c(O)c3)C2=O)cc1O	90*	33	-4	62*
O=C(C[C@@H]1C[C@H]2c3cc(NC(=O)Nc4ccccc4F)ccc3O[C@H]2[C@H](CO)O1)NCc1ccc(Oc2ccccc2)cc1	75*	48	1	-3
COc1ccccc1S(=O)(=O)N(C)C[C@@H]1Oc2cc(C#CCC3CCCC3)ccc2S(=O)(=O)N([C@H](C)CO)C[C@@H]1C	64*	23	3	28
Cc1cc(C)nc(Sc2nc(Nc3ccccc3)nc(Sc3nc(C)cc(C)n3)n2)n1	61*	0	.	.
COc1ccccc1NS(=O)(=O)c1ccc(C(N)=O)cc1	-14	-14	4	9
O=C1c2cccc3c(O)ccc(c23)C(=O)N1Cc1ccco1	9	-3	27*	3
SMILES	PAX8 reporter	LGR2 inh	F508del corr	EWS-Fli inh
Clc1cccc(-c2ccc(-c3nc4ccccn4c3NCc3ccccc3)cc2)c1	-21	-2	2	-60
Cc1c(C(=O)OC2CCCC2)[nH]c2c1C(=O)CC(c1ccco1)C2 (configuration not stated)	76*	-18	-3	28
Cc1ccc2c(c1)CCCN2C(=O)CCc1nc2ccccc2c(=O)[nH]1	20	16	22*	65*
CN1CC(=O)N2C(c3ccc(Cl)cc3)c3[nH]c4ccccc4c3C[C@H]2C1=O (some centres not stated)	103*	14	0	49
CC1CCCN(C(=O)CCNC(=O)c2ccccc2Cl)C1 (configuration not stated)	8	0	0	-3
O=C1Nc2cc(C(=O)NCCN3CCCCCC3)ccc2S/C1=C/c1ccccc1F	51	-2	-2	73*
CC(OC(=O)c1cccs1)C(=O)NC1CCCCC1C (configuration not stated)	11	6	29*	5
COc1cccc(Cn2cnc(-c3ccccc3OC)c2-c2cc(C)cc(C)c2)c1	2	17	-3	15
Cc1ccn2cc(C(=O)N3CCN(c4cnn(-c5ccccc5)c(=O)c4Cl)CC3)nc2c1	18	-4	-2	5
COc1cc(SC)ccc1C(=O)Nc1ccccn1	-56	5	3	14
CCOC(=O)c1c(C)oc2ccc(OS(C)(=O)=O)cc12	10	-16	-2	-23
COc1ccc(NC(=O)Nc2ccc3c(c2)CC(=O)N([C@@H](C)CO)C[C@@H](C)[C@H](CN(C)Cc2ccc(-c4ccccc4)cc2)O3)cc1	75*	15	-4	24
C[C@@H]1CN([C@@H](C)CO)C(=O)c2cc(NC(=O)Nc3cccc4ccccc34)ccc2O[C@@H](C)CCCCO[C@H]1CN(C)CC1CC1	-2	-1	0	-3
Cc1cc(C(=O)Nc2cccc3c2O[C@H](CN(C)Cc2ccc(Oc4ccccc4)cc2)[C@@H](C)CN([C@H](C)CO)C3=O)n(C)n1	76*	5	-6	-17
CCCN1C[C@H](C)[C@@H](OC)CN(C)C(=O)c2ccc(NC(=O)c3ccccc3)cc2OC[C@@H]1C	-23	28	3	22
CN1CCN(C(=O)c2ccc(CN(c3ccccc3)S(=O)(=O)c3ccccc3)cc2)CC1	14	10	12*	5
CN(C(=O)CSc1nc(O)cc(=O)n1C1CCCC1)c1ccccc1	9	-24	-2	1
Cc1ccccc1S(=O)(=O)N(C)C[C@@H]1OCc2cnnn2CCCC(=O)N([C@@H](C)CO)C[C@H]1C	-2	6	2	-2
CCOc1cccc2sc(N(CCCN(C)C)C(=O)c3ccc(S(=O)(=O)N(C)CC4CCCO4)cc3)nc12 (configuration not stated)	0	3	0	0
C[C@@H]1CCCCO[C@H](CN(C)Cc2ccccc2)[C@@H](C)CN([C@H](C)CO)C(=O)c2cc(NC(=O)Nc3ccc(C(F)(F)F)cc3)ccc2O1	7	34	4	-8
C[C@@H]1CCCCO[C@H](CN(C)S(=O)(=O)c2ccc(Cl)cc2)[C@@H](C)CN([C@@H](C)CO)C(=O)c2cc(NC(=O)Nc3ccc(C(F)(F)F)cc3)ccc2O1	82*	1	2	45
Cc1cn([C@H]2C[C@H](O)[C@@H](/C=C/C(=O)NCCc3cccs3)O2)c(=O)[nH]c1=O	15	4	1	4
CCOCCCN(C(=O)c1snc(C(N)=O)c1N)C(C(=O)NC1CCCC1)c1ccc(O)cc1 (configuration not stated)	11	14	-2	6
CC1C/C(=C/c2ccncc2)C(=O)/C(=C/c2ccncc2)C1 (configuration not stated)	85*	103*	-16	78*
CCOC(=O)/C=C(\C)Sc1cc(O)c2ccccc2c1O	35	-6	2	36
COc1cc(NC2CCCCC2O)c2nc(-c3ccc(Cl)cc3)ccc2c1 (configuration not stated)	9	-37	0	-18
CCn1c(SC(C)C(=O)NC2CCCc3ccccc32)nnc1-c1cccs1 (configuration not stated)	.	-12	.	.
